Source: PubChem BioAssay AID932 (The Scripps Research Institute Molecular Screening Center, 2007)
The whole screen tested about 200,000 compounds, of which about 5,100 (2.5%) were called active. The full list was thinned out, with actives kept by preference. Unmarked numbers belong to inactive results.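 The calls were made as follows: active = activation above the screen-wide mean activation plus 3 SD (cut at about 130% in these data); inactive = the rest.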 Where a SMILES comes first, the peptide text is derived from it. The star is where a group is joined. OPac = O=C(CO*)c1ccccc1; Bz = O=C(c1ccccc1)*

Assay: potentiators of IFN-gamma driven STAT1 reporter – cell-based, HTS, luciferase reporter, primary screen (AID 932);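 also: raw ratio to IFN-gamma control signal so 100% means no change and 0% no light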
Conditions: NIH 3T3 STAT1-luciferase reporter, luminescence, at 5.5 µM, hits give high values, 100% = IFN-gamma alone, no compound

Structure (SMILES)	activation (% of control)
Cc1ccc(NC(=O)c2cccs2)cc1S(=O)(=O)N(C)C	101%
C/C=C/c1ccc(OCCCCN2CCC(C)CC2)c(OC)c1	98.3%
CN(C(=O)COc1ccccc1)c1nnc(-c2ccncc2)s1	107%
CCOC(=O)C(C)n1cnc2sc(C)c(C)c2c1=O (configuration not stated)	105%
COc1ccccc1CNC(=O)c1ccc(SC)cc1OC	109%
Cc1n[nH]c(=S)n1/N=C/c1ccc(Br)o1	104%
Cc1[nH]n(-c2ccccc2)c(=O)c1/C=N/NC(=O)c1ccoc1C	155% (active)
COc1ccc(NC(=S)Nc2ccccc2Cl)cn1	88.6%
O=C1NC(c2ccc(-c3ccccc3[N+](=O)[O-])o2)C(C(=O)c2ccc(Cl)cc2)C(O)(C(F)(F)F)N1 (configuration not stated)	102%
Cc1cc(C)n(-c2nnc(N3CCN(c4ccccc4)CC3)nn2)n1	104%
Cc1ccnc(NC(=O)c2ccc(Cl)c([N+](=O)[O-])c2)c1	95.8%
CCc1c(C)sc(NC(=O)/C=C/c2ccc3c(c2)OCO3)c1C(=O)OC	96.1%
COc1ccc(-n2ncc3c(N4CCc5ccccc54)ncnc32)cc1	137% (active)
CCN(CC)C(=O)C(=O)Nc1cccc(Br)c1	129% (active)
O=[N+]([O-])c1cccc(Nc2c3ccccc3nc3ccccc23)c1	98%
COc1ccc(C2Nc3ccccc3C(=O)N2Cc2ccccc2)cc1Cn1nnc2ccccc21 (configuration not stated)	101%
CC1CCCN(c2ccc(C(=O)NCCc3ccccc3)cn2)C1 (configuration not stated)	147% (active)
CC(=O)NCC(=O)N(Cc1ccco1)C1(C(=O)NC2CCCC2)CCCCC1	89.9%
COc1ccc(NC(=S)N2N=CCC2c2ccccc2)cc1 (configuration not stated)	135% (active)
Cc1noc(C)c1/C=N/Nc1ccc2ccccc2n1	157% (active)
Cc1nc2ccccc2nc(C)c1=NOCc1ccc(Cl)cc1Cl	111%
CCOCCCNC(=O)C(NC(=O)Cc1c[nH]c2ccccc12)c1ccc(OC)cc1 (configuration not stated)	87.9%
Cc1cc(C)cc(C(=O)NC2C(=O)N3C(C(=O)O)=C(CSc4nnc(C)s4)CSC23)c1 (configuration not stated)	93.1%
Cc1ccc(NC(=O)c2cc(-c3ccc(C)o3)nc3ccccc23)nc1	91.3%
CC[N+]1(CC)CC2=Cc3ccccc3CC2C1 (configuration not stated)	106%
O=C(/C=C/c1ccc2c(c1)OCO2)NCc1ccc(F)cc1	101%

Structure (SMILES)	activation (% of control)
CCOC(=O)/C(C#N)=C/c1ccc(N2CCCCC2)cc1	155% (active)
Cc1cccc(N=Nc2c(O)[nH]c3ccc(F)cc23)c1	161% (active)
Cc1ccc(NC(=O)CC2S/C(=N/N=C3\CCCc4ccccc43)NC2=O)cc1 (configuration not stated)	107%
CC1CCCCC1NC(=O)CN1CCC(O)(c2ccc3c(c2)OCO3)CC1 (configuration not stated)	102%
Cc1ccc(-n2c(C)cc(/C=C(\C#N)C(=O)NCC3CCCO3)c2C)cc1 (configuration not stated)	140% (active)
O=C(NCc1cn2ccsc2n1)Nc1ccc(Cl)cc1	102%
CCc1ccc(CN(C)C(=O)CCc2nnc(-c3ccc(-c4ccccc4)cc3)o2)nc1	93.4%
NC(=O)c1ccc(CN2CCC(Cc3ccccc3)CC2)cc1	98.6%
Cc1ccc(C(=O)/C=C/Nc2ccc(S(=O)(=O)Nc3onc(C)c3C)cc2)cc1	142% (active)
CC(N=Cc1nc(-c2ccccc2)oc1O)c1ccccc1 (configuration not stated)	104%
Cc1ccc(Cc2nc(-c3cccc(C)c3)no2)cc1	115%
COc1ccc2[nH]c(=O)c(-c3noc(-c4ccc(F)cc4)n3)cc2c1	114%
Cc1ccc(C(=O)Nc2ccc(C)c(S(=O)(=O)N(C)C)c2)s1	141% (active)
O=C(O)/C=C\C(=O)Nc1ccc(OCc2ccccc2)cc1	120%
COc1ccc(-c2cn(-c3ccc(OC)cc3)c(=S)[nH]2)cc1	110%
O=C(CSc1nnc(C2CC2)n1Cc1ccccc1)Nc1cccnc1Cl	96.9%
COC(=O)c1nc2ccccc2s1	103%
Cn1cc(/C=C/c2nc3ccccc3c(=O)n2-c2cccc([N+](=O)[O-])c2)c2ccccc21	85.4%
O=C(COc1ccccc1[N+](=O)[O-])NC1CC1	92.9%
COc1cccc(NC(=O)CN(C)C(C)C(=O)Nc2ccc(C#N)cc2)c1 (configuration not stated)	90.8%
Cc1[nH]nc(SCC(=O)NCC(C)C)c1[N+](=O)[O-]	102%
C=CCC1(CC=C)CCCN1C(=O)CC1C(=O)NCCN1Cc1ccccc1OC (configuration not stated)	98.1%
COc1ccccc1Cn1c(C)nnc1-c1cnn(C)c1N	93.2%
CCn1nc(C)c(CN2CCN(Cc3ccc(OC)c(C)c3C)C(CCO)C2)c1C (configuration not stated)	98.9%
C#CCOCCOCCOCCNc1nc(N2CCN(C(=O)[C@H](C(C)C)n3cc(CCO)nn3)CC2)nc(N2CCN(C(=O)[C@H]([C@@H](C)CC)n3cc(CCCN=C(N)N)nn3)CC2)n1	100%
O=C(Nc1ccc(Br)cn1)c1ccc([N+](=O)[O-])o1	108%

Structure (SMILES)	activation (% of control)
O=C(NCCc1ccccc1)c1ccc(NC2=NC3CS(=O)(=O)CC3S2)cc1 (configuration not stated)	102%
O=C(CC1CCCCC1)NCc1ccco1	108%
CCOC(=O)N1CCN(Cc2nc(Cc3cccc(C(F)(F)F)c3)no2)CC1	97.5%
COc1ccc(C(=O)NCc2nnc(SCCOc3ccccc3)n2C)cc1	102%
O=C(NC1CCCC1)C(NS(=O)(=O)c1ccc(Br)s1)c1ccccc1 (configuration not stated)	94.7%
COc1nc(-c2ccc(Cl)cc2)ccc1-c1noc(-c2cccs2)n1	108%
CCOc1ccc2cc(C#N)c(SCC(=O)OC)nc2c1	150% (active)
CSCC(NS(=O)(=O)c1ccc(C)cc1)C(=O)O (configuration not stated)	105%
Cc1ccc(C(=O)Nc2cccc3ncccc23)cc1[N+](=O)[O-]	106%
N/C(=N\OC(=O)c1cc(-c2ccccc2)nc2ccccc12)c1ccncc1	99.8%
O=C(Nc1ccccc1)c1ccccc1NC(=O)C(F)(F)F	93.5%
CN=c1scc(-c2cc(OC)ccc2OC)n1/N=C/c1c(C)[nH]c2ccccc12	112%
COc1ccc(C(=O)COC(=O)c2ccc3ccccc3n2)cc1	103%
CCOC(=O)CCNC(=O)N1CCCC(C(=O)c2ccccc2SC)C1 (configuration not stated)	92.5%
O=C(CNC(=O)c1ccccc1)NCC(=O)OCC(=O)c1ccccc1 (Bz-Gly-Gly-OPac)	101%
O=C(Nc1ccccc1)OCc1cc(-c2ccc(Cl)cc2)on1	95.6%
COc1ccc(CS(=O)/C(Cl)=C(/Cl)C(=O)Nc2ccc(OC)nc2)cc1 (configuration not stated)	279% (active)
O=C(Oc1cccc(NC2=NS(=O)(=O)c3ccccc32)c1)c1ccncc1	92.7%
O=C(Nc1cc2ccccc2oc1=O)C1CCCCC1	149% (active)
Cc1ccc2nc(SCc3cn4c(C)cc(C)nc4n3)[nH]c2c1	96.4%
O=C(CN1CCSCC1)N/N=C/c1ccc(Cl)cc1	107%
COc1ccccc1N1CCN(C(=O)c2cc(-c3ccc(Br)cc3)on2)CC1	99.6%
COc1ccc(/C=N/NC(=O)CNC(=O)c2ccc(S(=O)(=O)N3CCCC3)cc2)c(OC)c1	99.5%
CC(=O)c1ccc(NC(=O)c2ccc3c(Cl)c4c(nc3c2)CCCC4)cc1	113%
O=C(/C=C/c1ccc(N2CCOCC2)cc1)c1ccccc1	129% (active)
Cc1noc(NS(=O)(=O)c2ccc(N/C=C/C(=O)c3ccccc3)cc2)c1C	113%

Structure (SMILES)	activation (% of control)
O=C(NCCc1c[nH]c2ccccc12)c1cc2ccccc2oc1=O	143% (active)
O=C(Nc1ccc(-c2nnc(-c3ccccc3)o2)cc1)C1CCCO1 (configuration not stated)	168% (active)
CN(C)S(=O)(=O)c1ccc(N2CCCC2=O)c([N+](=O)[O-])c1	108%
Cc1cccc(NC(=O)c2cc(N3C(=O)CCC3=O)ccc2Cl)n1	98.4%
COC(=O)c1ccccc1SC1CC(=O)N(c2cccc(C)c2)C1=O (configuration not stated)	94.5%
COc1ccc(C(=O)NC2CCN(C(=S)NCCc3ccccc3)CC2)cc1	91.9%
CCc1ccc(/C=C2\SC(N3CCOCC3)=NC2=O)cc1	103%
C#CCOCCOCCOCCNc1nc(N2CCN(C(=O)C(Cc3ccc(O)cc3)n3cc(C(N)CC(C)C)nn3)CC2)nc(N2CCN(C(=O)C(Cc3ccc(O)cc3)n3cc(C(N)C(C)CC)nn3)CC2)n1 (configuration not stated)	109%
Cc1ccc(-n2c(C)cc(C(=O)CSc3nnc4ccccn34)c2C)cc1	150% (active)
CCN(CC)N=Nc1cccc(NC(C)=O)c1	88.6%
C/C(=N\Nc1nc2ccccc2[nH]1)c1cccs1	147% (active)
C#CCOCCOCCOCCNc1nc(N2CCN(C(=O)[C@H](Cc3ccc(O)cc3)n3cc(C(N)CC(C)C)nn3)CC2)nc(N2CCN(C(=O)[C@H](CCC(=O)O)n3cc(C(N)[C@H](C)CC)nn3)CC2)n1 (some centres not stated)	99.5%
CC1(C)C(c2cccs2)=[N+]([O-])C2(CCCCC2=O)N1O (configuration not stated)	105%
Cc1ccccc1CC1(CO)CCCN(C(=O)c2cc(-c3ccccc3)no2)C1 (configuration not stated)	104%
N#Cc1ccccc1NC(=O)c1cccc(COc2ccc(Cl)cc2Cl)c1	132% (active)
COc1ccc(OC)c2[nH]c(=O)c(CCNC(=O)C(=O)c3c[nH]c4ccccc34)cc12	95.3%
C/C(=C\C(=O)c1ccc(Br)cc1)N1CCCCC1	105%
C/C(=N\Nc1ncc(Cl)cc1Cl)c1cccs1	143% (active)
CCOC(=O)C1CCN(c2ccc(C(=O)O)cc2[N+](=O)[O-])CC1	98.3%
Cc1cccc(N2CCN(S(=O)(=O)c3ccc4[nH]c(=O)c(=O)[nH]c4c3)CC2C)c1 (configuration not stated)	99.2%
CCOC(=O)c1sc(=NC(=O)/C=C/c2cccs2)n(C)c1C	140% (active)
O=C(Nc1ccn(Cc2ccccc2)n1)c1n[nH]c([N+](=O)[O-])c1Cl	121%
CCCN(C(=O)CSc1nnnn1C)c1c(N)n(Cc2ccccc2)c(=O)[nH]c1=O	101%
COc1cc(NC(=O)c2ccc3c(c2)OCO3)ccc1NC(=O)c1cccs1	101%
